Data taken from article PMC7862700, “An all-to-all approach to the identification of sequence-specific readers for epigenetic DNA modifications on cytosine”.

Experiments:
Test in all cases: DAPPL (digital affinity profiling via proximity ligation, sequencing); 10 mM Tris-HCl pH 7.5, 50 mM NaCl, 1 mM DTT, 4% glycerol, room temperature, 30 min; GST-TFs on glutathione beads, 16-mer random dsDNA library, 0.1% formaldehyde crosslink after washing; high values mean tight binding
[1] = target: T1, FLI1 (Homo sapiens, UniProt Q01543 1-452); conditions: protein: recombinant; tags: N-terminal GST; dsDNA, one strand shown
T1 sequence: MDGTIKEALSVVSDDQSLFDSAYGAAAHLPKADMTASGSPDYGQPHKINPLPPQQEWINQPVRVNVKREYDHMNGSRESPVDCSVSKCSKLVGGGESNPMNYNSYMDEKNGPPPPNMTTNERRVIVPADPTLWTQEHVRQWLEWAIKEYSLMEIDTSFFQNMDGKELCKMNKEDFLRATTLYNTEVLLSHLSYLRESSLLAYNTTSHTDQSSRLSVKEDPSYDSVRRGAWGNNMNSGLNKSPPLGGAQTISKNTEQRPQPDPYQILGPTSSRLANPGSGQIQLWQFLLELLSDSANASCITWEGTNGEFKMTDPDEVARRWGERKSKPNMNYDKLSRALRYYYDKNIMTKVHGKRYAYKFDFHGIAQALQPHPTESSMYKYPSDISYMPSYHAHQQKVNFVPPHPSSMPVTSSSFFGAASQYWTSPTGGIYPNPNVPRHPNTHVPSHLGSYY
Method in brief: (§1)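 Yeast served to express human transcription factors as GST fusions, which were then captured on glutathione beads and labelled with DNA barcodes. Pooled with a tag-only sample, they were incubated with 200 nmole of a 16-mer random double-stranded DNA library for 30 min at room temperature in Tris/NaCl/DTT/glycerol buffer, washed, crosslinked with 0.1% formaldehyde, ligated by proximity, amplified by PCR and sequenced. Dividing each hexamer's read frequency for a factor by its frequency for the tag-only sample gives the binding signal.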

[2] = target: T2, ELK1 (Homo sapiens, UniProt P19419 1-428); conditions: protein: recombinant; tags: N-terminal GST; dsDNA, one strand shown
T2 sequence: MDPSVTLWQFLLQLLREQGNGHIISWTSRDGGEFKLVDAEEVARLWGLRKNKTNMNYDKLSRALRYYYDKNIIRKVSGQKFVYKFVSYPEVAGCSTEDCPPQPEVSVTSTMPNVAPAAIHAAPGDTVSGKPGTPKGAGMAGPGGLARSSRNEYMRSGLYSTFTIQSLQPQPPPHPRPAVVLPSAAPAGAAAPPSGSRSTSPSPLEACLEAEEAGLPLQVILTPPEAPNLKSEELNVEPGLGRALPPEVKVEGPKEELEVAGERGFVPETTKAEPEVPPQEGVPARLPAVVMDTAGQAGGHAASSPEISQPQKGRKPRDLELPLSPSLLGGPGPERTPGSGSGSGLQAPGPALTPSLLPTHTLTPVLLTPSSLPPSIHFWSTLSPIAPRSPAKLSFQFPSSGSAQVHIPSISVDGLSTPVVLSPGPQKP
Method in brief: as §1

[3] = target: T3, GABPA (Homo sapiens, UniProt Q06546 1-454); conditions: protein: recombinant; tags: N-terminal GST; dsDNA, one strand shown
T3 sequence: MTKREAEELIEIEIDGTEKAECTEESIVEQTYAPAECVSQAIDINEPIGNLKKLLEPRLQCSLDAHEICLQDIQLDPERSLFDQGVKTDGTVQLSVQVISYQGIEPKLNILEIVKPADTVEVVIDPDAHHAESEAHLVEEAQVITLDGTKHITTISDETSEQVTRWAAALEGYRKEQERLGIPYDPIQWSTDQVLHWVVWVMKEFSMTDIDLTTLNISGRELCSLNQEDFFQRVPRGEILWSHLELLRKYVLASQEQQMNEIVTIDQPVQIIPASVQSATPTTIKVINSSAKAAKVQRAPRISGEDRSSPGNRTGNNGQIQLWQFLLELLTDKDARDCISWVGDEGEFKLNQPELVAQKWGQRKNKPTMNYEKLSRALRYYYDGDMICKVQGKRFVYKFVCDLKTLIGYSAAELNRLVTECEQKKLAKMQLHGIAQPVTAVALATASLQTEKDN
Method in brief: as §1

[4] = target: T4, ERG (Homo sapiens, UniProt P11308 1-479); conditions: protein: recombinant; tags: N-terminal GST; dsDNA, one strand shown
T4 sequence: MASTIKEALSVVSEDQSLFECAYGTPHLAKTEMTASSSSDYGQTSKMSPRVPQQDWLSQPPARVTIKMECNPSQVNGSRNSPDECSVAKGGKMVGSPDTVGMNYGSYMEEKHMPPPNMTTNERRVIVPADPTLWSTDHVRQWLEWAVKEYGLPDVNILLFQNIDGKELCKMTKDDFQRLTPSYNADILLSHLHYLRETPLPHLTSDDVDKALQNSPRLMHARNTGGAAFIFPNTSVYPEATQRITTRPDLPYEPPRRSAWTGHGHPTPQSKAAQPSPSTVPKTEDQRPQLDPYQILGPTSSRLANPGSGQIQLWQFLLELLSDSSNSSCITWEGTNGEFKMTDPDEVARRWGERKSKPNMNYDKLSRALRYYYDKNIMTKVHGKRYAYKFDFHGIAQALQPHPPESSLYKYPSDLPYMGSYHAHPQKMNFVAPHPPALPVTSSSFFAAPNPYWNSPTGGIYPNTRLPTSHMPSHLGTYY
Method in brief: as §1

[5] = target: ELF1 (Homo sapiens, UniProt P32519 1-619); conditions: protein: recombinant; tags: N-terminal GST; dsDNA, one strand shown
Method in brief: as §1

[6] = target: T5, EHF (Homo sapiens, UniProt Q9NZC4 1-300); conditions: protein: recombinant; tags: N-terminal GST; dsDNA, one strand shown
T5 sequence: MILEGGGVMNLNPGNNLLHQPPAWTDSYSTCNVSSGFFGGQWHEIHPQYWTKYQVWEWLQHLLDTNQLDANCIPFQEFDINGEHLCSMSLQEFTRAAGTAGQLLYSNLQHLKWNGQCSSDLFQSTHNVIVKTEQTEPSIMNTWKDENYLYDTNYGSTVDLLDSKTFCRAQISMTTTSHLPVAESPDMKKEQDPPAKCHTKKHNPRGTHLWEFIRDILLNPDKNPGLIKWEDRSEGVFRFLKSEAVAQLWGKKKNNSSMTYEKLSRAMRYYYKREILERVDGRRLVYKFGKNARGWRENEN
Method in brief: as §1

[7] = target: SPI1 (Homo sapiens, UniProt P17947 1-270); conditions: protein: recombinant; tags: N-terminal GST; dsDNA, one strand shown
Method in brief: as §1

[8] = target: SPIB (Homo sapiens, UniProt Q01892 1-262); conditions: protein: recombinant; tags: N-terminal GST; dsDNA, one strand shown
Method in brief: as §1

[9] = target: T6, ELK3 (Homo sapiens, UniProt P41970 1-407); conditions: protein: recombinant; tags: N-terminal GST; dsDNA, one strand shown
T6 sequence: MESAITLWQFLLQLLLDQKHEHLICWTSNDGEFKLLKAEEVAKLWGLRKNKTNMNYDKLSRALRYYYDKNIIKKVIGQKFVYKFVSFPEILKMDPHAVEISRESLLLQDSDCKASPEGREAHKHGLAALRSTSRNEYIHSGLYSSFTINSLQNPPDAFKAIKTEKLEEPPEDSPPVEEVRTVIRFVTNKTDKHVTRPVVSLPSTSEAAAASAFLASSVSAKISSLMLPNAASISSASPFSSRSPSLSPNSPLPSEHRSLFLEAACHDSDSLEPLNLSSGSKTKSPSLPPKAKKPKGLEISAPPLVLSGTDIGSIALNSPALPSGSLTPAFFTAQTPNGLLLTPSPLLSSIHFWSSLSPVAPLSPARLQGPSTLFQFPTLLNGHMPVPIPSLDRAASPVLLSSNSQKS
Method in brief: as §1

[10] = target: T7, FEV (Homo sapiens, UniProt Q99581 1-238); conditions: protein: recombinant; tags: N-terminal GST; dsDNA, one strand shown
T7 sequence: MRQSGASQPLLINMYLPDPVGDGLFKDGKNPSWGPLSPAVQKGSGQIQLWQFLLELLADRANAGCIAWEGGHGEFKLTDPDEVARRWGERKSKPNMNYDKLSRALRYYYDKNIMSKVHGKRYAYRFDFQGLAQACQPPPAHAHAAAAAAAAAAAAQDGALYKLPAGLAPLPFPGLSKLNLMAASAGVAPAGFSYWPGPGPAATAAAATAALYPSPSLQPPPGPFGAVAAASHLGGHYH
Method in brief: as §1

[11] = target: ETV5 (Homo sapiens, UniProt P41161 1-510); conditions: protein: recombinant; tags: N-terminal GST; dsDNA, one strand shown
Method in brief: as §1

[12] = target: HSF1 (Homo sapiens, UniProt Q00613 1-529); conditions: protein: recombinant; tags: N-terminal GST; chain copies: 3; dsDNA, one strand shown
Method in brief: as §1

[13] = target: T8, SPIC (Homo sapiens, UniProt Q8N5J4 1-248); conditions: protein: recombinant; tags: N-terminal GST; dsDNA, one strand shown
T8 sequence: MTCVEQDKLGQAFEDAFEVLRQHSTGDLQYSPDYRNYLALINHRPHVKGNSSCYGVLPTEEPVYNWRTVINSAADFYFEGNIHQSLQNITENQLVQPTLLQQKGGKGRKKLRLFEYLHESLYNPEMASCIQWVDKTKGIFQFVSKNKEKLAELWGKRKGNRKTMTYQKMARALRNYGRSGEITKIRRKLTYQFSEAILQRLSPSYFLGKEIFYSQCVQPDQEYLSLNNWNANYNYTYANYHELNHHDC
Method in brief: as §1

[14] = target: ELF4 (Homo sapiens, UniProt Q99607 1-663); conditions: protein: recombinant; tags: N-terminal GST; dsDNA, one strand shown
Method in brief: as §1

[15] = target: T9, ELK4 (Homo sapiens, UniProt P28324-2 1-405); conditions: protein: recombinant; tags: N-terminal GST; dsDNA, one strand shown
T9 sequence: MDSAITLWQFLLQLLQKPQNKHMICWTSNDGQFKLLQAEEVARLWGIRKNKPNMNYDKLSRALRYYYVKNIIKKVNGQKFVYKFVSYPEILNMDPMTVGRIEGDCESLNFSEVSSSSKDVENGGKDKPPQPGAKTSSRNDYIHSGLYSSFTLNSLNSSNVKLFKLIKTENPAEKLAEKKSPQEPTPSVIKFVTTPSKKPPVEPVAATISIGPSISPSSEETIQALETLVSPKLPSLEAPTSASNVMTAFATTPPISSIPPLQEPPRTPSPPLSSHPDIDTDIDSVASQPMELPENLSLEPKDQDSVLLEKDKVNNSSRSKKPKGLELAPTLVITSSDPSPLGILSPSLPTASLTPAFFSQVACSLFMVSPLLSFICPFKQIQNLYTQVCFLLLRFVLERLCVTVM
Method in brief: as §1

[16] = target: T10, ETV2 (Homo sapiens, UniProt O00321 1-342); conditions: protein: recombinant; tags: N-terminal GST; dsDNA, one strand shown
T10 sequence: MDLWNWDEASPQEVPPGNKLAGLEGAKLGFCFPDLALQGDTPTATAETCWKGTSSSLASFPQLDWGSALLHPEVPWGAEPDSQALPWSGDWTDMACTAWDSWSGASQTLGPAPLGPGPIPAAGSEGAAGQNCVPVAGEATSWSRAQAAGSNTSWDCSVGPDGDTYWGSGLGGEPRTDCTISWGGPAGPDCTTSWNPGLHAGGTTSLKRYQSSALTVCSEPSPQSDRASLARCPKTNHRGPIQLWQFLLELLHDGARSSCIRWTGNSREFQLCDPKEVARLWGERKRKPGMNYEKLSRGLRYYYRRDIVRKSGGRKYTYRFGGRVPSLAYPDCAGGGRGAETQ
Method in brief: as §1

[17] = target: T11, ELF3 (Homo sapiens, UniProt P78545 1-371); conditions: protein: recombinant; tags: N-terminal GST; dsDNA, one strand shown
T11 sequence: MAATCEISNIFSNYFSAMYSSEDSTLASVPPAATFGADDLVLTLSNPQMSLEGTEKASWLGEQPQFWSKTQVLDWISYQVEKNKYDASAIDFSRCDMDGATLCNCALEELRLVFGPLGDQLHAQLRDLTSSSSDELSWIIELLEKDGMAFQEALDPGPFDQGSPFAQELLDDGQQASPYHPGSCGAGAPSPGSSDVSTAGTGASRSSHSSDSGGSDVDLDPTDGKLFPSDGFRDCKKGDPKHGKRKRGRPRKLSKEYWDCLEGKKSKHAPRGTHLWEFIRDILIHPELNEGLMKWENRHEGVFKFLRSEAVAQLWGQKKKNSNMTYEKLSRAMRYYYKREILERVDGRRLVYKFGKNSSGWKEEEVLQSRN
Method in brief: as §1

[18] = target: CRX (Homo sapiens, UniProt O43186 1-299); conditions: protein: recombinant; tags: N-terminal GST; dsDNA, one strand shown
Method in brief: as §1

[19] = target: ETV1 (Homo sapiens, UniProt P50549 1-477); conditions: protein: recombinant; tags: N-terminal GST; dsDNA, one strand shown
Method in brief: as §1

Sequence of SPIB (Q01892 whole entry): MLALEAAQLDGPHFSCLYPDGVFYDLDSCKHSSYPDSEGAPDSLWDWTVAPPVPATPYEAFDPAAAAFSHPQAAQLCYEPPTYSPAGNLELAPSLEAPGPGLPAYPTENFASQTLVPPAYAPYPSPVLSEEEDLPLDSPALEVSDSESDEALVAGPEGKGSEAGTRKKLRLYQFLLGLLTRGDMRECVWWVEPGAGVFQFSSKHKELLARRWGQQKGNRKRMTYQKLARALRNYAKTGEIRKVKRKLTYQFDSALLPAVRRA
Sequence of ETV1 (P50549 whole entry): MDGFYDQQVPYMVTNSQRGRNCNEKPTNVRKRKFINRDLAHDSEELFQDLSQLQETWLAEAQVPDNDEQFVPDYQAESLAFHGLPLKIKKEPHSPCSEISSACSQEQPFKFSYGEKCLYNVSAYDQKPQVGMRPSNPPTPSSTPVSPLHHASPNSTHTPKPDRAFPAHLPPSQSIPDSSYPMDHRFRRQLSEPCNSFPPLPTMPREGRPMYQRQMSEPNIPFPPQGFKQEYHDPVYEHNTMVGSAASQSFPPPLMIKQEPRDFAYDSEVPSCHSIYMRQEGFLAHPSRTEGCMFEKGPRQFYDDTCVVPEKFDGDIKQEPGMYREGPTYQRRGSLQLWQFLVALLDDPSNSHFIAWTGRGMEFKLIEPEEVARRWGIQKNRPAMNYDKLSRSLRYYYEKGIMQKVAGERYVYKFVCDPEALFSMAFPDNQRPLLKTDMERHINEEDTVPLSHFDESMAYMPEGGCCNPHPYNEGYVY
Sequence of HSF1 (Q00613 whole entry): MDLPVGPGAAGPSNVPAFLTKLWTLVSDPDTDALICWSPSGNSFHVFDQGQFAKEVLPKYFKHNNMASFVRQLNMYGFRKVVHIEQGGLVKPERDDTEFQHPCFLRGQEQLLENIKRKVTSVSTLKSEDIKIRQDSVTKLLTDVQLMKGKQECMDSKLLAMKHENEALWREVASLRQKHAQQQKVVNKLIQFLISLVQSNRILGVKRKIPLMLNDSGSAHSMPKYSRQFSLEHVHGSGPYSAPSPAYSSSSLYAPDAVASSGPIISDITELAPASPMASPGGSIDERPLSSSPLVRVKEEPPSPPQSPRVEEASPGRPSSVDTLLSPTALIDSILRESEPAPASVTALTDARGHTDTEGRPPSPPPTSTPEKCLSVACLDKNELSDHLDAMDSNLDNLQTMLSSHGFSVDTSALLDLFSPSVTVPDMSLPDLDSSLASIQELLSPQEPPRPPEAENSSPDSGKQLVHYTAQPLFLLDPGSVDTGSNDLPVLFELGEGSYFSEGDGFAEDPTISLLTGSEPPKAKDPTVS
Sequence of ETV5 (P41161 whole entry): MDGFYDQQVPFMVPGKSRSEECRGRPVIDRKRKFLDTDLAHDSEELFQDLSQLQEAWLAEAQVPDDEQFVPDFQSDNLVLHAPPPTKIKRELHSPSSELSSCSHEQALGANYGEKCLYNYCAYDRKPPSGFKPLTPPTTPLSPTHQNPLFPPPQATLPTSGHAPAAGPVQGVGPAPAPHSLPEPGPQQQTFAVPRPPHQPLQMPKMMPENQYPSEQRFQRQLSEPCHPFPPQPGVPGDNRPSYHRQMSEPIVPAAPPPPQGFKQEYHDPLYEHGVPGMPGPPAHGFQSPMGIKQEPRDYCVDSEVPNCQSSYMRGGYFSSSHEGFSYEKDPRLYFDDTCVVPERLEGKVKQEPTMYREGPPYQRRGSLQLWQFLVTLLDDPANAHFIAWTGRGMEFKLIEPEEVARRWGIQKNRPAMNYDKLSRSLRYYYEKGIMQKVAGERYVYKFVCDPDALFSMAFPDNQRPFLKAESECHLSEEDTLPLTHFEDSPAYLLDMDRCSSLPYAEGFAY
Sequence of ELF4 (Q99607 whole entry): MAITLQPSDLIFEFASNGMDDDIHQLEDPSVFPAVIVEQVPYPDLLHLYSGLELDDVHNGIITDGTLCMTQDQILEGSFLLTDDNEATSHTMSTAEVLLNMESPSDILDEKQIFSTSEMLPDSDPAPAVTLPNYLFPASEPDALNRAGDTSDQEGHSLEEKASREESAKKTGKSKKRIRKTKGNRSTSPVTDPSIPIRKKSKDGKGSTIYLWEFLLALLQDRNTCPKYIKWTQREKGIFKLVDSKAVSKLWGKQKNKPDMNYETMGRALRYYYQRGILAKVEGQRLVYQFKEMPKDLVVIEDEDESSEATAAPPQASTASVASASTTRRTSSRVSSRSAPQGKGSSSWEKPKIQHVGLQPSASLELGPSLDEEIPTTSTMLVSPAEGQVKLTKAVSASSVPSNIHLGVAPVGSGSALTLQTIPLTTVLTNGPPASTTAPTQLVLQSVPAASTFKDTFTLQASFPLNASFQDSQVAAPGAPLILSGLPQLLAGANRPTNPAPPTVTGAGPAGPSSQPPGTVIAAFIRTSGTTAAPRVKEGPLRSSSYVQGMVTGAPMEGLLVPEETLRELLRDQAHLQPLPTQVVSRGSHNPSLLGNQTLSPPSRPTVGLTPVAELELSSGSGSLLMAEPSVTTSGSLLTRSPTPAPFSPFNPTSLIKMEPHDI
Sequence of ELF1 (P32519 whole entry): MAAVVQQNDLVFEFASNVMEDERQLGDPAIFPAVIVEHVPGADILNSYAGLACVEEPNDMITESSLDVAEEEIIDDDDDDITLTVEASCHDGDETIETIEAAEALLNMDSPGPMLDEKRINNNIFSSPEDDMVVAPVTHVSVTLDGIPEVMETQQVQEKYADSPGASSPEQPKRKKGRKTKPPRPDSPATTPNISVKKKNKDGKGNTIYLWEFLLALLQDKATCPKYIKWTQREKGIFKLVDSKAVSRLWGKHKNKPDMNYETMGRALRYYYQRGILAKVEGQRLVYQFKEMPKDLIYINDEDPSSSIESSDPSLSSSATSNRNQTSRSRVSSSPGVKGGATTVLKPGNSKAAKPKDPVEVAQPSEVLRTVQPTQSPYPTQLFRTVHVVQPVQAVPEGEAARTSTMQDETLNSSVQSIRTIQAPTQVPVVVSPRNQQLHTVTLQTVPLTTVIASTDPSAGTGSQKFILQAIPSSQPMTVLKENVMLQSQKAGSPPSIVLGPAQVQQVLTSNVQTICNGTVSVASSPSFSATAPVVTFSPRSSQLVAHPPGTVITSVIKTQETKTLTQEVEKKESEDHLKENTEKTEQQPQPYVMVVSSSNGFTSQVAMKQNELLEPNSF
Sequence of CRX (O43186 whole entry): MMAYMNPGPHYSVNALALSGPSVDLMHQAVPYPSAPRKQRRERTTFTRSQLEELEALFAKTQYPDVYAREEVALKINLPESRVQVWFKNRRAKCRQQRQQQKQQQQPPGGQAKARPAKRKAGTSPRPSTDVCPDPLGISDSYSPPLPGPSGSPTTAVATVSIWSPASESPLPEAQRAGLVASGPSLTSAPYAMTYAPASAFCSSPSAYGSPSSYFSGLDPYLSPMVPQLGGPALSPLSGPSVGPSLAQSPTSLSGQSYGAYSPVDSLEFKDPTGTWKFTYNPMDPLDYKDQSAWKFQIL

ACCGAC
binding signal [1]: 1.41 fold enrichment (6-mer frequency, TF over GST control)
binding signal [2]: 1.29 fold enrichment (6-mer frequency, TF over GST control)
binding signal [3]: 1.29 fold enrichment (6-mer frequency, TF over GST control)
binding signal [4]: 1.29 fold enrichment (6-mer frequency, TF over GST control)
binding signal [5]: 1.3 fold enrichment (6-mer frequency, TF over GST control)
binding signal [6]: 1.23 fold enrichment (6-mer frequency, TF over GST control)
binding signal [7]: 1.4 fold enrichment (6-mer frequency, TF over GST control)
binding signal [8]: 1.34 fold enrichment (6-mer frequency, TF over GST control)
binding signal [9]: 1.35 fold enrichment (6-mer frequency, TF over GST control)
binding signal [10]: 1.36 fold enrichment (6-mer frequency, TF over GST control)
binding signal [11]: 1.31 fold enrichment (6-mer frequency, TF over GST control)
binding signal [12]: 1.05 fold enrichment (6-mer frequency, TF over GST control)
binding signal [13]: 1.37 fold enrichment (6-mer frequency, TF over GST control)
binding signal [14]: 1.31 fold enrichment (6-mer frequency, TF over GST control)
binding signal [15]: 1.24 fold enrichment (6-mer frequency, TF over GST control)
binding signal [16]: 1.36 fold enrichment (6-mer frequency, TF over GST control)
binding signal [17]: 1.17 fold enrichment (6-mer frequency, TF over GST control)
binding signal [18]: 1.05 fold enrichment (6-mer frequency, TF over GST control)
binding signal [19]: 1.37 fold enrichment (6-mer frequency, TF over GST control)
